# Counter-ions that a name gives are not always drawn.
# Key:
# Assay in all cases: Euclidean distance of Cell Painting phenotypic profile (signed KS, 77 features) to DMSO centroid (dimensionless distance); 5 or 10 uM (library dependent); higher = stronger phenotypic change vs DMSO (phenoactivity)
# Settings in all cases: 48 h
# [1] = test system: 786-O
# How it was run: (§1)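 Five cancer lines, together with a healthy fibroblast line, received library compounds for 48 h at a library-dependent 10 or 5 uM and 0.1% DMSO final. Harmony then derived 77 features from confocal 20X images (9 fields/well) of the stained cells, scoring each as a signed Kolmogorov-Smirnov statistic against same-plate vehicle wells. After plate-position correction, correlation weighting and replicate averaging at the top dose, phenoactivity was taken as each profile's Euclidean distance to the median vehicle profile.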
# [2] = test system: A549
# How it was run: as §1
# [3] = test system: DU145
# How it was run: as §1
# [4] = test system: FB
# How it was run: as §1
# [5] = test system: HEPG2
# How it was run: as §1
# [6] = test system: OVCAR4
# How it was run: as §1
SMILES,Euclidean distance [1],Euclidean distance [2],Euclidean distance [3],Euclidean distance [4],Euclidean distance [5],Euclidean distance [6]
Nc1nc(F)nc2c1ncn2[C@@H]1O[C@H](CO)[C@@H](O)[C@@H]1O [Fludarabine],1.67,1.6,1.17,1.81,1.21,1.63
CC1=C[C@H]2C(=O)O[C@H]3C[C@@H](C/C=C(\C)C[C@@H](C)/C=C/C=C4\CO[C@H](/C1=N\O)[C@@]42O)O[C@@]1(CC[C@H](C)[C@@H](C)O1)C3.CC[C@H]1O[C@]2(CC[C@@H]1C)C[C@@H]1C[C@@H](C/C=C(\C)C[C@@H](C)/C=C/C=C3\CO[C@@H]4/C(=N\O)C(C)=C[C@@H](C(=O)O1)[C@]34O)O2 [Milbemycin Oxime],0.91,0.957,0.954,1.3,0.456,1.11
Cc1c(C(=O)NN2CCCCC2)nn(-c2ccc(Cl)cc2Cl)c1-c1ccc(I)cc1,1.16,1.17,0.842,1.03,0.6,0.903
CN(CCN1CCC(OC(=O)Nc2ccccc2-c2ccccc2)CC1)C(=O)c1ccc(CN2CCC(C(N)=O)CC2)cc1 [Revefenacin],1.01,1.27,1.01,1.33,1.25,1.44
c1ccc(-c2ccc(C(c3ccccc3)n3ccnc3)cc2)cc1 (configuration not stated) [Bifonazole],1.54,1.43,1.19,1.17,0.639,1.31
CC(=O)NS(=O)(=O)c1ccc(N)cc1 [Sulfacetamide sodium salt hydrate],1.2,0.692,0.872,1.61,0.38,1.53
O=C1OCCN1/N=C/c1ccc([N+](=O)[O-])o1 [Furazolidone],1.14,1.26,1.02,1.13,0.999,1.09
C[C@@H]1C[C@H]2[C@@H]3C[C@H](F)C4=CC(=O)C=C[C@]4(C)[C@@]3(F)[C@@H](O)C[C@]2(C)[C@@]1(O)C(=O)CO [Flumethasone],1.24,2.47,2.17,2.26,0.627,1.97
CCC[C@@H]1C[C@@H](C(=O)N[C@@H]([C@H]2O[C@H](SC)[C@H](O)[C@@H](O)[C@H]2O)[C@H](C)Cl)N(C)C1 [Clindamycin],0.793,0.77,0.629,1.14,0.601,0.602
C=CC(=O)N1CCC([C@@H]2CCNc3c(C(N)=O)c(-c4ccc(Oc5ccccc5)cc4)nn32)CC1 [Zanubrutinib (BGB-3111)],1.58,1.45,2.15,1.57,0.671,1.72
COc1ccc(COc2cc3oc(=O)c4cc(C(C)O)ccc4c3cc2OC)cc1 (configuration not stated) [Palomid 529 (P529)],1.8,1.25,1.29,1.02,1.33,1.06
O=c1c(O)c(-c2ccc(O)c(O)c2)oc2cc(O)cc(O)c12 [Quercetin Dihydrate],0.703,1.01,0.731,0.799,0.874,0.868
Cc1c(CN2CCN(C(=O)[C@H](C)O)CC2)sc2c(N3CCOCC3)nc(-c3cnc(N)nc3)nc12,4.15,2.91,1.8,4.11,3.04,3.09
NCc1ccccc1CC(=O)N[C@@H]1C(=O)N2C(C(=O)O)=C(CSc3nnnn3CC(=O)O)CS[C@H]12 [Ceforanide],0.783,0.791,1.07,1.16,0.834,1.64
Clc1ccc(C(c2ccccc2Cl)C(Cl)Cl)cc1 (configuration not stated) [Mitotane],0.994,0.919,1.27,1.79,1.84,1.45
C=CC(=O)Nc1cccc(Sc2nc(Nc3ccc(N4CCN(C)CC4)cc3)ncc2Cl)c1,2.96,3.04,2.04,3.82,3.02,2.64
COc1ccccc1N1CCN(CC(O)COc2cccc3ccccc23)CC1 (configuration not stated) [Naftopidil],1.4,1.01,0.795,1.01,0.934,0.99
CCCc1nc(C(C)(C)O)c(C(=O)O)n1Cc1ccc(-c2ccccc2-c2nnn[nH]2)cc1 [Olmesartan],1.21,0.9,1.57,0.802,0.353,1.32
CC(C)OC(=O)C1=CN(C(=O)c2ccc(F)c(F)c2)CC(C)(C)c2c1[nH]c1ccccc21,0.816,0.896,0.818,0.982,1.22,1.07
CCOC(=O)[C@H](CCc1ccccc1)N[C@@H](C)C(=O)N1Cc2cc(OC)c(OC)cc2C[C@H]1C(=O)O [Moexipril HCl],1.48,1.49,1.02,0.74,2.35,1.78
CCn1cc(C(=O)O)c(=O)c2cc(F)c(N3CCN(C)CC3)cc21 [Pefloxacin Mesylate Dihydrate],1.52,1.04,0.855,0.707,0.635,1.07
CC[C@H](C)[C@@H]1NC(=O)[C@H](Cc2ccc(O)cc2)NC(=O)[C@@H](N)CSSC[C@@H](C(=O)N2CCC[C@H]2C(=O)N[C@@H](CC(C)C)C(=O)NCC(N)=O)NC(=O)[C@H](CC(N)=O)NC(=O)[C@H](CCC(N)=O)NC1=O [Oxytocin (Syntocinon)],1.83,1.77,0.912,1.41,0.745,0.928
CCc1ccc(N(CC(C)C)S(=O)(=O)c2ccc(OCC3CCOCC3)c(CO)c2)cc1,1.56,1.56,1.9,1.05,0.857,1.66
C[C@H](Oc1cc(-c2cnn(C3CCNCC3)c2)cnc1N)c1c(Cl)ccc(F)c1Cl [(S)-crizotinib],3.79,3.26,2.55,4.85,3.67,2.78

SMILES,Euclidean distance [1],Euclidean distance [2],Euclidean distance [3],Euclidean distance [4],Euclidean distance [5],Euclidean distance [6]
CCCCC(CC)COC(=O)CC(C(=O)OCC(CC)CCCC)S(=O)(=O)O (configuration not stated) [Docusate Sodium],0.771,0.602,0.942,1.2,0.96,1.25
CS(=O)(=O)c1ccc(C(=O)Nc2ccc(Cl)c(-c3ccccn3)c2)c(Cl)c1 [Vismodegib (GDC-0449)],1.82,1.01,0.671,1,0.631,0.924
CCCCC1=NC2(CCCC2)C(=O)N1Cc1ccc(-c2ccccc2S(=O)(=O)Nc2noc(C)c2C)c(COCC)c1,1.6,0.599,1.01,0.872,0.445,0.927
FC(F)(F)c1ccc(CNc2ccc(Cc3c[nH]c4ncc(Cl)cc34)cn2)cn1 [Pexidartinib (PLX3397)],1.31,1.41,1.04,1.53,2.18,1
NS(=O)(=O)c1cc2c(cc1Cl)N=C(CSCc1ccccc1)NS2(=O)=O [Benzthiazide],1.33,1.17,1.06,1.18,1.62,1.62
OCC(CO)N[C@H]1C[C@](O)(CO)[C@@H](O)[C@H](O)[C@H]1O [Voglibose],0.92,0.919,0.846,0.977,1.06,1.34
CN(Cc1cc(Br)cc(Br)c1N)C1CCCCC1 [Bromhexine],0.96,1.02,0.619,0.847,0.566,1.03
CC1CCc2cc(F)cc3c(=O)c(C(=O)O)cn1c23 (configuration not stated) [Flumequine],1.37,0.57,1.32,0.897,0.704,1.44
CCCNS(=O)(=O)Nc1ncnc(OCCOc2ncc(Br)cn2)c1-c1ccc(Br)cc1 [Macitentan],1.36,0.708,0.918,0.878,0.806,0.809
COCCCC/C(=N\OCCN)c1ccc(C(F)(F)F)cc1 [Fluvoxamine maleate],1.27,0.895,0.762,1.25,1.1,1.58
CC[C@@]1(O)C(=O)OCc2c1cc1n(c2=O)Cc2cc3c(CN(C)C)c(O)ccc3nc2-1 [Topotecan],3.37,4.25,3.94,3.77,3.31,2.85
CN1CCN(CC/C=C2/c3ccccc3Sc3ccc(S(=O)(=O)N(C)C)cc32)CC1 [Thiothixene],2.81,2.33,2.21,2.69,3.3,2.03
COc1ccc(-c2cc(=S)ss2)cc1 [Anethole trithione],1.49,1.04,1.18,1.03,0.61,1.06
CN(C)CCC(c1ccc(Cl)cc1)c1ccccn1 (configuration not stated) [Chlorpheniramine Maleate],1.37,0.807,1.01,1.23,1.4,1.15
CN1[C@@H]2CC[C@H]1C[C@@H](OC(c1ccccc1)c1ccccc1)C2 [Benztropine mesylate],1.38,0.973,1.51,1.56,1.19,1.21
C=CCNC1=C2C[C@@H](C)C[C@H](OC)[C@H](O)[C@@H](C)/C=C(\C)[C@H](OC(N)=O)[C@@H](OC)/C=C\C=C(/C)C(=O)NC(=CC1=O)C2=O,2.85,2.95,4.51,3.47,3.86,2.72
CO/N=C(\C(=O)N[C@@H]1C(=O)N2C(C(=O)OCOC(=O)C(C)(C)C)=C(/C=C\c3scnc3C)CS[C@H]12)c1csc(N)n1 [Cefditoren Pivoxil],1.06,0.732,1.67,1.03,2.12,1.5
COc1ccc2c(c1)c(CC(=O)N1CCOCC1)c(C)n2C(=O)c1ccc(Cl)cc1,0.785,0.772,0.859,0.741,0.95,0.74
Cc1ccc(O)c([C@H](CCN(C(C)C)C(C)C)c2ccccc2)c1 [Tolterodine tartrate],1.87,0.728,0.897,1.13,1.19,1.58
Cc1c(O)c(=O)ccn1C [Deferiprone],1.58,0.809,1.07,1.18,0.561,0.947
CC1(C)CC(=O)c2c(C(F)(F)F)nn(-c3ccc(C(N)=O)c(N[C@H]4CC[C@H](OC(=O)CN)CC4)c3)c2C1,3.85,3.38,3.89,3.31,3.05,2.62
CNCc1ccc(-c2[nH]c3cc(F)cc4c3c2CCNC4=O)cc1,1.61,1.12,0.651,1.66,1.33,1.23
O=C(Cc1ccc(-c2ccc(OCCN3CCOCC3)cc2)cn1)NCc1ccccc1,3.21,3.15,4.51,2.74,3.85,2.99
